# APP 5UTR inh: inhibitors of APP translation via 5'UTR reporter, primary screen, APP 5'UTR luciferase, SH-SY5Y cells | inhibition, % at 2 µM | 190,000 compounds, 0.82% hits | AID 1285, 2008 | SH-SY5Y APP 5'UTR-luciferase reporter, luminescence;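 active means inhibition above a set limit, derived from the sample mean plus 3 SD, cut at about 45% in these data; inconclusive means one replicate passes the limit while the other fails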
# BaF3 parental: parental Ba/F3 cell viability inhibition, counter-screen for JAK2V617F inhibitor project, murine pro-B, CellTiter-Glo luminescence; inhibition, % at 5.6 µM; AID 1486, 2009; 220,000 compounds, 1.1% hits; CellTiter-Glo ATP luminescence;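 active means inhibition above a per-campaign cutoff, the mean inhibition of all tested compounds plus 3 SD, cut at about 27% in these data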;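 further: 0% = DMSO wells and 100% = JAK Inhibitor I control wells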
# aSyn UTR inh: MLPCN primary screen, SNCA 5' untranslated region. inhibition, % (tested at 7.5 µM). alpha-synuclein 5'UTR reporter, inhibitor activity. AID 1813, 2009. 300,000 compounds, 0.82% hits; in the data active means inhibition above about 60%; inconclusive means no clear call, values can overlap the other calls;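 further: H4 neuroglioblastoma cells stably carrying SNCA 5'UTR luciferase fusion; 0% = DMSO wells and 100% = positive control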
# Ba/F3 V617F tox: reduced viability of JAK2V617F-dependent Ba/F3 cells, primary screen, JAK2V617F inhibitor project, cell-based, Ba/F3 EpoR-JAK2V617F, luminescence; 220,000 compounds, 1.1% hits; inhibition, % at 5.6 µM; AID 1446, 2008; ATP luminescence;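 active means inhibition above the campaign mean plus 3 SD over all tested compounds, cut at about 24% in these data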;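 further: cytokine-independent growth of Ba/F3 cells driven by EpoR plus mutant JAK2; 0% = DMSO-treated cells and 100% = JAK inhibitor I control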
# IEC-6 cytotox: cytotoxicity in IEC-6 intestinal epithelial cells, primary screen, cytotoxicity control for KLF5 inhibitor project, cell-based, luminescence. IEC-6 cytotoxicity, luminescence viability. inhibition, % at 5 µM. 290,000 compounds, 0.78% hits;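 further: 0% = plate median of test compound wells and 100% = cytotoxic reference compound wells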
# KLF5 inh: KLF5 expression inhibitors, primary screen, DLD-1 cells, luminescence; AID 1700, 2009; DLD-1 KLF5 promoter-luciferase reporter; inhibition, % at 5 µM; 290,000 compounds, 0.23% hits;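 active means inhibition above a per-plate limit of that plate's mean compound inhibition plus 3 SD, cut at about 60% in these data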;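 further: 0% = DMSO wells and 100% = LY294002 at 200 µM; higher means less KLF5 promoter-driven luciferase light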
# IEC-6 tox confirm: cytotoxic compounds in IEC-6 epithelial cells, confirmation, cytotoxicity control, cell-based, luminescence. 1,900 compounds, 63% hits. IEC-6 rat intestinal epithelial viability. inhibition, % at 5 µM. AID 1907, 2009. shares compounds with IEC-6 cytotox;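 further: 0% = vehicle and 100% = reference cytotoxic drug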
# Active calls of the source: *; ? = inconclusive; . = no result shown. Shown are actives, neighbours in structure and some others; about 2.2% of the full set was active somewhere. Unless noted, no stated cut-off is given here; in the data, active means inhibition above about 22%; inactive means the rest.
SMILES,APP 5UTR inh,BaF3 parental,aSyn UTR inh,Ba/F3 V617F tox,IEC-6 cytotox,KLF5 inh,IEC-6 tox confirm
Cc1nnc(N/N=C/c2ccccc2O)n1N,14,0,-42,4,102*,-4,4
CC(=O)c1ccc(Nc2cc(C)nc3c(C)cccc23)cc1,87*,76*,8,77*,81*,35,60*
Cc1ccc(C#N)c(SCc2ccccc2F)n1,.,2,22,-2,3,-3,.
Cc1nnc(NC(=O)c2nc(S(=O)(=O)Cc3ccccc3C)ncc2Cl)s1,.,.,-39,.,69*,19,17
COc1ccc2c(/C=C/c3cc[n+](C)cc3)c[nH]c2c1,.,.,7,.,-1,-18,.
Cc1ccc(S(=O)(=O)NC(C)(C)CN2CCCCC2)cc1,.,.,-4,.,-8,-3,.
CCOC(=O)c1c(C)[nH]c(C)c1C(=O)COC(=O)/C=C/c1ccc(OC(F)F)cc1,-9,3,-9,1,-3,-7,.
CC(=O)c1cn(-c2ccc(Cl)cc2)c(=O)[nH]c1=O,.,.,11,.,-5,-15,.
Cc1ccc(CN2CCCCC2C(=O)Nc2ccc(Oc3cccnc3)cc2)o1 (stereo not given),.,.,-58,.,38*,27,37*
COc1cccc(C(=O)Nc2ccccc2)c1,-45,5,-122,3,2,-44,.
C[C@@H]1C[C@H](O)c2cc(Cl)ccc2N1,-11,4,2,0,1,-31,.
CC[n+]1c(/C=C/c2ccc(N(C)C)cc2)ccc2ccccc21,-2,95*,2,101*,48*,26,76*
CCc1c(C)nc2ncnn2c1NCCc1ccc(OC)cc1,20,57*,31,63*,24*,17,24*
O=C(O)c1ccc(N/N=C/C=C/c2ccccc2[N+](=O)[O-])cc1,-113,-1,-127,4,24*,-135,39*
Cc1cc(-c2ccc(N3CCOCC3)cc2)nc2ccccc12,-90,8,-307,3,12,-46,.
CCN(CC)C(=O)C1CCCN(C(=O)c2oc3ccc(C)cc3c2C)C1 (stereo not given),.,.,3,.,5,-27,.
CCCCCCCCn1c2c(c(=N)c3ccccc31)CCC2,-10,82*,59,99*,40*,55,37*
Cc1onc(-c2ccccc2)c1C(=O)NC(=S)NNC(=O)c1ccc(O)cc1,18,7,32,0,2,4,.
N#CC1=C2SCN(c3ccccc3)CN2C(=O)CC1c1cccs1 (stereo not given),16,1,-11,0,2,0,.
CCN1C(=NCc2ccco2)N[C@@H](c2cccc(F)c2)C(C(=O)OC)=C1C,.,.,16,.,1,-12,.
Nc1ncn([C@@H]2O[C@H](CO)[C@@H](O)[C@H]2O)c(=O)n1,.,.,33,.,.,.,.
CCOC(=O)c1sc2ncn(C(C)C(=O)OC)c(=O)c2c1C (stereo not given),-14,1,-1,-4,2,1,.
CO/N=C/c1ccc(OC)c(Oc2nc(OC)cc(OC)n2)c1,66*,10,8,-1,28*,14,3
Brc1ccc2[nH]c3c(N4CCc5ccccc5C4)ncnc3c2c1,10,1,-43,1,-2,-2,.
O=C(CNCc1ccccc1)Nc1ccc(Oc2ccccc2)cc1,-14,52*,20,62*,60*,32,6
Cc1cccc(C)c1OCC(O)CNC(C)c1ccccc1 (stereo not given),.,.,54,.,39*,16,18
Cc1ccc(C2NC(=O)c3ccccc3N2)s1 (stereo not given),18,80*,-168,83*,73*,43,8
COc1cccc(N2CCN(C(=O)c3ccc(CS(=O)c4ccc(Cl)cc4)o3)CC2)c1 (stereo not given),.,.,107*,.,81*,53,57*
CCCCOC(=O)c1ccc(NC(C)=O)cc1,-10,4,-6,5,24*,-25,6
